# Bioassay records (PubChem)
# Sm TGR inh – inhibitors of Schistosoma mansoni thioredoxin glutathione reductase; Q962Y6; purified TGR, DTNB reduction, TNB absorbance 405 nm; Potency, µM (top dose mostly 114 µM), actives largely listed as inhibitors; 3% of 360,000 active; AID 485364; note: nearly all actives have a fitted effect of over 60% in size
#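 First, TGR (20 nM dispensed) and NADPH were mixed with compound. Second, a 15 min room-temperature incubation followed. Third, further NADPH and then DTNB were added to start the reaction. Finally, TNB absorbance was monitored kinetically.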
# LmPK inhibitor – blocks Leishmania mexicana pyruvate kinase activity; Q27686; purified LmPK, Kinase-Glo ATP luminescence, 1 h; Potency, µM (series often up to 57.5 µM), hits mostly inhibitors; 0.37% of 290,000 active; AID 1721
# Target sequence (Q27686 whole entry, looked up): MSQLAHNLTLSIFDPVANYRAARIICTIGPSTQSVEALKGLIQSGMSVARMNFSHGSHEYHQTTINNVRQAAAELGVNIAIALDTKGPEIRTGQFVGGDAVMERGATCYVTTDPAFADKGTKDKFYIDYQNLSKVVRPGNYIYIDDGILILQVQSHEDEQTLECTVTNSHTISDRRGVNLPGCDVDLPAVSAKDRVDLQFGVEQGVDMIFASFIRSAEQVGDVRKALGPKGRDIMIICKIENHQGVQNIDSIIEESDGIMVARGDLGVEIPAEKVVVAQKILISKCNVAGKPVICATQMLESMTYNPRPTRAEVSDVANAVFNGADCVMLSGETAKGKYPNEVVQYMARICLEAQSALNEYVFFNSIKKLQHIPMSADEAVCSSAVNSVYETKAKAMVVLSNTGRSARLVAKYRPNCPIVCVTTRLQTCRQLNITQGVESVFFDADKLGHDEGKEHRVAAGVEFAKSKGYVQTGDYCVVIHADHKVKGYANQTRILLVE
#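 Screened at intermediate enzyme activity to detect both inhibitors and activators: LmPK at 0.1 nM, with a 0.5 nM enzyme column as activation reference. PEP 0.5 mM, ADP 0.1 mM; ATP detected by luminescence after 1 h.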
# TbPYK inhibitor – inhibitors of Trypanosoma brucei pyruvate kinase; TbPYK enzyme, Kinase-Glo Plus ATP luminescence, 45 min; Potency, µM (highest dose often 76.8 µM), hits mostly inhibitors; 0.12% of 410,000 active; Q57TT1; AID 624173; note: nearly all actives have a fitted effect of over 50% in size
#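 ADP (130 uM final) triggers the TbPYK reaction after compound addition; incubation is 45 min at room temperature. Kinase-Glo Plus is then added and luminescence imaged. Normalized data are fitted to concentration-effect curves.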
# RE007 growth inh – less growth of the S. pombe RE007 Vpr strain; 0.21% of 360,000 active; S. pombe RE007 Vpr strain, BacTiter-Glo ATP luminescence, 24 h; AID 651644; Potency, µM (highest dose often 92.2 µM), most hits filed as inhibitors; active = well fitted falling curve with a large enough effect; inconclusive = small, poorly fitted or top-dose-only effect; inactive = no such curve, though single readings can be large or run the other way; note: nearly all actives have a fitted effect of over 50% in size
#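 Fission yeast RE007 carrying one integrated HIV-1 vpr copy, seeded at OD 0.01 in PMG+AL medium with 23 nL pinned compound. Grown 24 h at 30 degrees; viability read by BacTiter-Glo luminescence after 5 min.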
# AMA1-RON2 inh – AMA1-RON2 (P. falciparum) interaction inhibition; AlphaScreen AMA1-biotinylated RON2 peptide binding; Potency, µM (titrated, usually from 58.2 µM), actives largely listed as inhibitors; 0.2% of 360,000 active; note: nearly all actives have a fitted effect of over 45% in size
#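 AMA1 (3D7) with his tag at 25 nM final met compounds first, then biotinylated RON2 peptide at 25 nM; detection used donor plus acceptor beads, 10 µg/mL apiece, read by AlphaScreen after 30 min at room temperature.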
# A number is an active result; 0 = inactive; ? = inconclusive; - = no result given; [ ] = dose if it differs, or a comment. An excerpt weighted towards active compounds, which were near 3.2% of everything screened. Unless noted, calls come from the whole dose curve; as a rule, active = well fitted curve in the direction sought with a large enough effect; inconclusive = small, poorly fitted or top-dose-only effect, or another doubt; inactive = no such curve, though single readings can be large; an effect the other way counts as inactive or inconclusive.
SMILES,Sm TGR inh,LmPK inhibitor,TbPYK inhibitor,RE007 growth inh,AMA1-RON2 inh
CC(=O)Oc1cc(C)c(OC(C)=O)c2ccccc12,-,-,0,-,-
CCN1C(=O)[C@H]2[C@@H](c3ccc(-c4ccc(F)cc4)cc3)N[C@@](CC(C)C)(C(=O)OC)[C@H]2C1=O,0,-,0,0,0
CCN(CC)C(=O)c1ccc(NC(=O)c2cccc(F)c2)cc1,0,28.2µM,0,0,0
Cc1cc(-c2ccco2)n(-c2ccccc2)n1,4µM,0,0,0,0
O=C1CN(CC(=O)Nc2cccc(Cl)c2Cl)c2ccccc2N1,50µM,0,0,0,0
COC(=O)C1=C(C(=O)OC)[C@@H]2Nc3ccccc3[C@@]23C[C@@H](C(=O)OC)N(S(=O)(=O)c2ccc(C#N)cc2)C3=N1,-,0[11.5 µM],-,-,-
COc1ccc(NC(=O)c2ccc([N+](=O)[O-])o2)cc1,?,0,0,?,0
CCOC(=O)c1c(N)sc2c1CCN(Cc1ccccc1)C2,-,-,0,-,-
CCOC(=O)c1c(NC(=O)CCS(=O)(=O)c2ccccc2)sc2c1CC(C)(C)NC2(C)C,40µM,0,0,0,0
CC(C)NC(=O)c1cc2n(n1)C(C(F)(F)F)CC(c1ccco1)N2 (stereo not drawn),0,0,0,0,0
CC(C)(C)c1cc(CNC2CS(=O)(=O)C[C@@H]2O)cc(C(C)(C)C)c1O (stereo partly drawn),1.6µM,0,0,0,0
O=C(COc1ccc(F)cc1)OCc1cc(=O)n2nc(C3CC3)sc2n1,0,-,0,-,-
CCOc1ccc(N2C(=O)CC(N3CCN(c4ccccc4F)CC3)C2=O)cc1 (stereo not drawn),0,0,0,0,0
Cc1cc(Br)ccc1NC(=O)COc1cc(=O)n(C)c2ccccc12,0,-,0,-,-
CCc1cc(C(=O)NCC(c2ccc(OC)cc2)N2CCOCC2)sc1C (stereo not drawn),0,-,0,0,0
COc1ccc(-c2c(C#N)c(SCC(=O)Nc3ccccc3C)nc(C)c2C(=O)Nc2ccccc2)cc1OC,0,-,0,-,-
Cc1ccc(/C=C/C(=O)N2CCN(S(=O)(=O)/C=C/c3ccccc3)CC2)o1,14µM,0,0,0,0
Cc1ccc(NC(=O)/C=C/c2ccc(C)o2)c(C)c1,7.9µM,-,?,-,-
COc1cccc(C(=O)Nc2ccccc2)c1,0,?,0,0,0
COc1ccc(C(=O)N2CCCC(CO)(Cc3ccccc3C)C2)o1 (stereo not drawn),45µM,0,0,0,0
Cc1c(C(=O)N2CCOCC2)oc2c1-c1nn(CC(=O)NCc3cccc(Cl)c3)cc1CC2,0,-,0,-,-
C=CCn1c(SCC(=O)Nc2ccccc2F)nc2ccccc2c1=O,79µM,0,0,0,0
CCOC(=O)C1CCCN(C(=O)c2ccc(S(=O)(=O)NCc3ccco3)cc2)C1 (stereo not drawn),25µM,-,0,0,0
Cc1[nH]n(-c2ccccc2)c(=O)c1C=Nc1cnc2ccccc2c1,0,0,0,0,0
O=C(O)c1cc[c]([Hg][Cl])cc1,?,-,18µM,?,0
SMILES,Sm TGR inh,LmPK inhibitor,TbPYK inhibitor,RE007 growth inh,AMA1-RON2 inh
Cc1ccc(N2C(=O)NC(=O)/C(=C\c3ccsc3)C2=O)cc1C,0,0,-,-,-
Cc1ccccc1NC(=O)CC1SC(=O)N(c2ccccc2)C1=O (stereo not drawn),5µM,0,0,?,0
Fc1ccc(CSc2ccc(-c3ccco3)nn2)cc1,45µM,0,0,0,0
O=C(CSc1nc2ccccc2c(=O)n1Cc1ccco1)NCc1ccco1,40µM,0,0,0,0
CCOc1ccc(N2C(=O)CC(N3CCN(c4ccccc4OC)CC3)C2=O)cc1 (stereo not drawn),40µM,0,0,28µM,0
CCCOc1ccc(N2C(=O)CC(N3CCN(c4ccccc4OC)CC3)C2=O)cc1 (stereo not drawn),50µM,0,0,?,0
Cc1c(Cl)cccc1NC(=O)Cn1c(=O)n(Cc2ccco2)c(=O)c2sc3ccccc3c21,0,-,0,-,-
Nc1ccc(C(=O)Oc2ccc([N+](=O)[O-])cc2)c(O)c1,28µM,0,-,-,-
COc1ccc(-c2cc(C(F)(F)F)nc(S(C)(=O)=O)n2)cc1,25µM,0,0,0,0
COc1ccccc1CNC(=O)CCCNC(=O)c1ccc(Cl)cc1,0,0,0,0,0
Cc1[nH]c2ccccc2c1C(C[N+](=O)[O-])c1ccco1 (stereo not drawn),22µM,0,0,0,0
Cc1nnc(SCC2=C(C(=O)O)N3C(=O)C(NC(=O)Cn4ncc(Cl)c4C)C3SC2)s1 (stereo not drawn),3.2µM,0,0,0,0
O=C(/C=C/c1ccccc1)N1CCN(C(=O)c2ccco2)CC1,0,0,0,0,0
Cn1c(COc2ccc(Cl)cc2)nnc1SCc1ncc(-c2ccccc2)o1,22µM,0,0,0,0
O=C(CCS(=O)CCC(=O)NCc1ccccc1)NCc1ccccc1,0,0,0,0,0
CCOc1ccc(NC(=O)CSC2=Nc3ccccc3C3=NC(CC(=O)NCc4ccccc4OC)C(=O)N23)cc1 (stereo not drawn),0,-,0,-,-
Cc1nn(CC(=O)NCc2ccccc2Cl)c(=O)c2cccn12,0,-,0,-,-
Cc1cc(C(=O)OCC(=O)N2c3ccccc3CC2C)c(C)o1 (stereo not drawn),25µM,0,0,0,0
Cc1ccc(C(=O)NC(=S)NNS(=O)(=O)c2ccccc2)cc1,13µM,0,0,?,0
Cc1oc2c(cc(NS(=O)(=O)c3ccc(F)cc3)c3ccccc32)c1C(=O)OCc1ccccc1,0,-,0,-,-
Cc1cc(O)c(C(C)C)cc1N=Cc1cc([N+](=O)[O-])ccc1O,?,0,0,0,0
O=C(Nc1cccc(O)c1)c1ccc2c(c1)C(=O)N(Cc1ccco1)C2=O,0,0,0,0,0
CN(C)c1ccc(-c2ccnc3c2CC(C)(C(=O)Nc2cccc(N(C)C)c2)O3)cc1 (stereo not drawn),-,-,0,0,17.8µM
CCCC(NC(=O)CCl)c1ccccc1 (stereo not drawn),45µM,0,0,0,0
Nc1ccc(C(=O)Oc2ccc([N+](=O)[O-])cc2)cc1,0,0,0,-,0
Fc1ccc(CNc2nc3ccc(Cl)cc3n3nnnc23)cc1,0,-,0,-,-
CC(=O)c1cc2c(cc1NC(=O)CCn1cnnn1)OCO2,50µM,0,0,0,0
COc1ccc(NC(=O)CCS(=O)(=O)c2nc(-c3cccs3)cc(C(F)(F)F)n2)cc1OC,40µM,-,0,-,-
CC(C)NS(=O)(=O)c1ccc(CCC(=O)NCc2ccncc2)cc1,0,0,0,0,0
